In PubChem BioAssay AID488837 (National Center for Advancing Translational Sciences (NCATS), 2010):
Hit rate of the full screen: of about 330,000 compounds, about 20 (0.006%) were called active. Not shown: some 1% with an inconclusive outcome. Calls follow the shape of the dose curve; as a rule, active = well fitted inhibition curve with a large enough effect; inconclusive = small, poorly fitted or top-dose-only effect, or effect the other way; inactive = flat fitted curve, though single readings scatter. The entries come from a sample that favours actives as a whole.

target: Protein phosphatase EYA2 (Homo sapiens) (UniProt O00167); test: qHTS Assay for Inhibitors of the Phosphatase Activity of Eya2; conditions: recombinant Eya2, OMFP fluorescence dephosphorylation (OMFP is methylfluorescein phosphate); series mostly up to 76.9 µM
Sequence (O00167 whole entry, looked up, the tested form may be a part): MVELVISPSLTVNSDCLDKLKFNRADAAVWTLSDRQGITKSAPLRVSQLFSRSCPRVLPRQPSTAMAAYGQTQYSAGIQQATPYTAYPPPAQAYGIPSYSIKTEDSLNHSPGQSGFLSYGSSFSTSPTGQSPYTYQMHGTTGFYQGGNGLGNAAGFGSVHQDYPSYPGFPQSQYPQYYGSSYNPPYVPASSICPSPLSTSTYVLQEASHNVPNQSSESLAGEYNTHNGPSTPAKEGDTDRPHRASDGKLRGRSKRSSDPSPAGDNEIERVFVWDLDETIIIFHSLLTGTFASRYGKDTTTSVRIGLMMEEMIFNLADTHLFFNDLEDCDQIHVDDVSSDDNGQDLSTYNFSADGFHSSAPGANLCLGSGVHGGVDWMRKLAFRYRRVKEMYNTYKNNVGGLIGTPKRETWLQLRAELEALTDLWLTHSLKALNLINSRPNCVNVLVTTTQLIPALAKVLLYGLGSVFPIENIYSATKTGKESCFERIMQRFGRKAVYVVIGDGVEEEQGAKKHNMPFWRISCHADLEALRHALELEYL
From the text: The Eya family of proteins are essential co-activators of the Six1 transcription factor. Six1 is a developmental gene that is abnormally re-expressed in a large percentage of breast cancers. This over-expression plays a causal role in the initiation and metastatic development of breast cancers. The Eya family of proteins was also found to contain a unique HAD phosphatase domain with protein tyrosine phosphatase activity which can potentially play a role in Six1-mediated breast tumorigenesis. […] We have developed and optimized a 1536 well fluorescence-based HTS assay targeting the phosphatase activity of Eya2. Inhibitors found against Eya2 could serve as potential therapeutic tools to inhibit Six1-mediated breast tumorigenesis and to increase the efficiency of radiation and certain chemo therapy. These inhibitors could also be used as chemical probes to study the function of Eya2's phosphatase activity and its role in Six1-mediated breast tumorigenesis.
The Eya2 enzyme was kindly provided by the laboratory of Dr. Rui Zhao. The 3-O-methyl-fluorescein phosphate (OMFP) substrate and all buffer reagents were purchased from Sigma Aldrich. qHTS Assay Setup: 1. Buffer- 50 mM HEPES pH 7.5, 50 mM NaCl, 5 uM MgCl2, 0.05% BSA, 1 mM DTT. 2. OMFP Stock- 10 mM solution prepared in 100% DMSO and stored in single use aliquots at -20C. Assay Procedure- 1. Dispense 1.5 ul per well of Eya2 at 0.2 uM in black medium binding 1536 well Greiner plate 2. Transfer 23 nl of compound and control compound (EGTA) to plate 3. Incubate at ambient for 10 minutes 4. Dispense 1.5 ul per well of OMFP at 50 uM 5. Incubate at ambient for 10 minutes 6. Read on ViewLux using Excitation = 485 nm, Emission = 525 nm

activity, negative = inhibition, inactive:
COc1ccc(NC(=O)C/C(C)=N/NC(=O)c2cnccn2)cc1Cl
COC(=O)C1CCCCN1C(=O)c1ccc(OC2CCN(C(C)=O)CC2)c(OC)c1 (stereo unspecified)
CCOC(=O)c1ccc2c(c1)nc(SCC(=O)NC(C)C)n2CC
CC(C)c1nnc(NC(=O)C2CC(=O)N(CCc3ccc(F)cc3)C2)s1 (stereo unspecified)
CC(C)NC(=O)NCCCCCCS(C)=O (stereo unspecified)
CN(C)S(=O)(=O)c1ccc(N2CCCC2)c(C(=O)NCc2ccccc2)c1
COc1ccc(-c2cc(C(F)(F)F)nc(S(C)(=O)=O)n2)cc1OC
CCOc1ccc(Br)cc1S(=O)(=O)Nc1ccc(S(=O)(=O)Nc2cc(C)on2)cc1
Cc1cccc(C)c1NC(=S)N1CCCCCC1
O=C(Cc1ccccc1Cl)N1CCN(c2ccccn2)CC1
COC(=O)c1ccccc1NC(=O)CSc1n[nH]c(-c2ccncc2)n1
CCOC(=O)c1c(CNCc2ccccc2F)c2sc(C)cc2n1C
O=C(OC1CCOC1=O)c1ccc(-c2nc3ccccc3s2)s1 (stereo unspecified)
CC1(C)CC(O)C(CCC(O)c2ccccc2)C(C)(C)N1 (stereo unspecified)
CCN(CC(=O)NC1CCS(=O)(=O)C1)S(=O)(=O)c1ccccc1 (stereo unspecified)
CC(C)CN(C(=O)CN1CCN(S(=O)(=O)c2ccccc2)CC1)c1c(N)n(CC(C)C)c(=O)[nH]c1=O
O=C(C[C@H]1C/C=C\C[C@@H](NC(=O)OCC2c3ccccc3-c3ccccc32)C(=O)O[C@@H](c2ccccc2)CNC1=O)N[C@H](CO)Cc1ccccc1
Cn1c2ccc(F)cc2c2nnc(NN)nc21
COC(=O)N1CN(C(=O)OC)CN(C(=O)OC)C1
Cc1cccc(C)c1NC(=O)C1CCCN1C(=O)OC(C)(C)C (stereo unspecified)
COC(=O)c1ccc(CSc2ccc3nnc(-c4ccccc4)n3n2)o1
N#CC1=C(N)N(c2ccc(F)cc2)C(=O)C1
C#CCOCCOCCOCCNc1nc(N2CCN(C(=O)CCCCCCCCCCNC(=O)Cn3cc(CCCCCN)nn3)CC2)nc(N2CCN(C(=O)CCCCCCCCCCNC(=O)[C@H](CO)n3cc(CCCSC)nn3)CC2)n1
CC1CCN(S(=O)(=O)c2ccc3[nH]c(=O)ccc3c2)CC1
CSCCC(NS(=O)(=O)c1ccc2c(c1)oc(=O)n2C)C(=O)NCc1ccccc1 (stereo unspecified)
CN(C(=O)CSc1nnc(-c2n[nH]c3ccccc23)o1)c1ccccc1
CC(=O)N1CCN(c2ccccc2NC(=S)NC(=O)c2cc3ccccc3o2)CC1
COc1ccc(CCNc2ncnc3c2nnn3Cc2ccccc2)cc1
CCOc1ccc(CCNC(=O)COC(=O)c2ccc(F)c(S(=O)(=O)N3CCOCC3)c2)cc1OCC
O=S(=O)(c1ccc(Cl)cc1)c1nc(-c2ccccc2F)oc1NCCN1CCOCC1
N/C(=N\OS(=O)(=O)c1cccc([N+](=O)[O-])c1)c1ccncc1
COc1cccc2cc(-c3cc(=O)oc4cc(C)c(O)cc34)oc12
CCc1noc(C)c1C(=O)N1CCCSC1=Nc1ccccc1OC
CCN1CCN(c2nc(Nc3cc(OC)ccc3OC)nc(Nc3cc(OC)ccc3OC)n2)CC1
CC(CC(=O)Nc1ccc(F)cc1F)S(=O)(=O)c1ccc2c(c1)NC(=O)CO2 (stereo unspecified)
N#Cc1cccc(OC(=O)c2ccc3c(=O)n4c(nc3c2)CCC4)c1
CCc1cc(C(=O)OC)c(NC(=O)CC2Sc3ccc(C(F)(F)F)cc3NC2=O)s1 (stereo unspecified)
O=C1COc2ccc(C(=O)COC(=O)C3CC(O)CN3S(=O)(=O)c3ccc(Cl)cc3)cc2N1 (stereo unspecified)
Nc1ccc(Nc2cc(O)c3ncccc3c2)cc1
CCC(=O)Nc1cc(C(F)(F)F)ccc1N1CCCC1
NS(=O)(=O)c1ccc(CCNS(=O)(=O)c2cccc3cccnc23)cc1
Cc1ccc(NS(=O)(=O)c2ccc3c(c2)NC(=O)CO3)cc1
COc1ccc(S(=O)(=O)N2CCCC(C(=O)NCCCn3ccnc3)C2)cc1OC (stereo unspecified)
C=CCOc1ccc(C(=O)Nc2ccccc2C(=O)N2CCCC2)cc1
O=S(=O)(Nc1ccccc1Cl)c1cccc2nsnc12
Cc1ccccc1-n1nnnc1SCCCC(=O)c1ccc(F)cc1
Cc1csc(=O)n1CC(=O)OCC(=O)N(CC(C)C)c1c(N)n(Cc2ccccc2)c(=O)[nH]c1=O
Clc1cccc(Cl)c1Cn1nnc(-c2cccs2)n1
COc1cc(NC(=O)c2ccccc2NS(=O)(=O)c2ccc(Cl)s2)cc(OC)c1
CCn1ccnc1CN(C)C(=O)c1ccc2nc(Cc3ccc(OC)cc3)oc2c1
Cc1cccc(Nc2nnc(SCC(=O)c3c(N)n(C4CC4)c(=O)[nH]c3=O)s2)c1C
O=C(CSc1nnc(SCc2ccc(F)cc2)s1)Nc1ccc(C(=O)O)cc1
CCc1cccc(C)c1N1C(=O)CN(Cc2ccccc2)C1=S
O=C(CCC(=O)OCc1cccc(C(=O)Oc2ccccc2)c1)Nc1cccc2ccccc12
Cc1ccc(S(=O)(=O)N2CCC(Oc3ccc(-n4cnnn4)cc3)CC2)cc1
O=C(O)c1cscn1
Cc1ccc(CCn2c3c(c4ccccc42)CN(C)CC3)cn1
O=C(CSc1ccccc1F)NC1CCS(=O)(=O)C1 (stereo unspecified)
CCC1Sc2ccc(S(=O)(=O)CCC(=O)NCc3cccs3)cc2NC1=O (stereo unspecified)
COc1cc(C)c(S(=O)(=O)N2CCOCC2)c(C)c1C
CCN(CC)C(=O)Oc1ccc(Br)cc1C(=O)Nc1ccc(F)c(Cl)c1
CCCOc1cccc(C(=O)Nc2ccccc2C(=O)N2CCN(C)CC2)c1
Cc1cc(C(F)F)nn1CC(=O)NC1CCCCCC1
COc1ccc(C(=O)N(CCN2CCOCC2)CC(=O)NC2CCCC2)cc1OC
CN(Cc1nc2ccc(F)cc2[nH]1)Cc1nc(CC2CC2)no1
O=C(Nc1cc(S(=O)(=O)N2CCOCC2)ccc1OCC(F)(F)F)c1ccc(N2CCCC2=O)cc1
N=c1ccn(CC(=O)NC(N)=O)c2ccccc12
CCCCn1c(N)c(N(CC(C)C)C(=O)c2ccc(Br)o2)c(=O)[nH]c1=O
Cc1ccc(-n2cc(CN(C)Cc3nccn3C)c(-c3cccc(C)c3)n2)cc1
C[C@@H](CN1CCC[C@H]1CN1C(N)=NC[C@@H]1Cc1ccccc1)N1C[C@@H](Cc2ccccc2)N(CCCC2CCCC2)C1=N
CC(O)c1cccc(NC(=O)Cc2cccc3ccccc23)c1 (stereo unspecified)
Cc1cc(C)c(C)c(S(=O)(=O)N[C@@H](C)C(=O)OC(C)C(=O)NC(N)=O)c1C (stereo partly specified)
O=S(=O)(/C=C/c1ccccc1)NCCc1ccccn1
COc1ccc(C(=O)N2CCCN(C)CC2)c(OC)c1
CCn1cc(CN2CCC(n3nccc3NC(=O)CCCc3ccccc3)CC2)c(C)n1
COc1ccc(N2CCN(C(=O)CN3C(=O)COc4ccccc43)CC2)cc1
O=C(NC1CCCC1)C(c1ccco1)N(C(=O)c1ccco1)c1ccc(F)cc1 (stereo unspecified)
O=S1(=O)CCC(NC(=S)SCc2ccccc2Br)C1 (stereo unspecified)
CC1=CC2=NC(=O)CC(C)(C(=O)N(CC(=O)NC(C)(C)C)Cc3ccccc3)N2C=C1 (stereo unspecified)
Cc1nnnn1/C(=C\c1ccccc1)C(=O)OCC(=O)N1CC2(C)CC1CC(C)(C)C2 (stereo unspecified)
COC(=O)[C@H](Cc1ccccc1)NC(=O)[C@@H]1C[C@H]1[C@@H](NC(=O)OCc1ccccc1)c1ccccc1
O=C(CS(=O)(=O)c1ccc(C(F)(F)F)cn1)NNC(=O)c1ccccc1
Cc1ccc(S(=O)(=O)N(C)C)cc1NC(=O)c1ccccc1Br
N#C/C(=C\N1CCOCC1)S(=O)(=O)c1ccc(Cl)cc1
COn1c(=O)c(=O)n(OC)c2ccccc21
COc1ccc(Cl)cc1NC(=O)CCS(=O)(=O)c1ccc(Br)cc1
COc1ccc(OCCCC(=O)Nc2cccc(S(=O)(=O)N3CCCCCC3)c2)cc1
CCOc1cc(/C=C2/N=C(c3ccc(C(C)(C)C)cc3)OC2=O)cc(Cl)c1OS(C)(=O)=O
CCOc1ncccc1C(=O)NNC(=O)c1cccc(S(=O)(=O)Nc2ccccc2OC)c1
COc1ccc(-n2nc3c(c2NC(=O)c2ccc(N4C(=O)CCC4=O)cc2)CSC3)cc1
Cc1ccc(CC2C(=O)N(c3ccc(F)cc3)C(=O)C2C)cc1 (stereo unspecified)
CSc1ccc(Cl)c(C(=O)OCC(=O)N2CCNC2=O)c1
CN(c1ccc(OCC(=O)OCC(=O)Nc2cccc([N+](=O)[O-])c2)cc1)S(=O)(=O)c1ccc(F)cc1
N#CCC(=O)NC(=O)NCC1CC1
CC[C@@]1(C(=O)OC)N[C@H](CN(C)C(C)=O)[C@@H]2C(=O)N(C)C(=O)[C@@H]21
COc1ccc(-c2nc(CS(=O)(=O)CC(=O)NCc3cccc(Br)c3)c(C)o2)cc1
COC(C)(C)[C@]12CC(O)(C(C)C)ON1[C@H]1CCCCC1N2O (stereo partly specified)
CSc1ccccc1N1CCN(CCCCCC(=O)NC2CCCc3ccccc32)CC1 (stereo unspecified)
CCOc1ccc(NC(=O)C(C)N2C(=O)c3ccccc3C2=O)cc1 (stereo unspecified)
Cc1snc(SCc2c(F)cccc2Cl)c1C#N
Cc1ccc2c(Cl)c(C(=O)NCCCn3ccnc3)sc2c1
